Key:
Assay in all cases: DAPPL (digital affinity profiling via proximity ligation, sequencing); 10 mM Tris-HCl pH 7.5, 50 mM NaCl, 1 mM DTT, 4% glycerol, room temperature, 30 min; GST-TFs on glutathione beads, 16-mer random dsDNA library, 0.1% formaldehyde crosslink after washing; high values mean tight binding
[1] = biological target: T1, FEV (Homo sapiens, UniProt Q99581 1-238); conditions: protein: recombinant; tags: N-terminal GST; dsDNA, one strand shown
T1 sequence: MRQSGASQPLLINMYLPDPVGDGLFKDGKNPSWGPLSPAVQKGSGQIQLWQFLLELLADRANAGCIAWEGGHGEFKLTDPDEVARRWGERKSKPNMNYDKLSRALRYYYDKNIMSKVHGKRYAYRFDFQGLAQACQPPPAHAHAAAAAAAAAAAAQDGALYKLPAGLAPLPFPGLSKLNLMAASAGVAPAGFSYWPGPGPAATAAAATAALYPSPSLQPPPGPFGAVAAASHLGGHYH
In short: (§1)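 Binding signal is given per hexamer as its read frequency for a factor divided by its frequency in the tag-only sample. GST-fused human transcription factors were expressed in yeast, captured on glutathione beads, barcoded with DNA and pooled with that sample, then incubated with 200 nmole of a 16-mer random double-stranded DNA library in Tris/NaCl/DTT/glycerol buffer for 30 min at room temperature. The pools were then washed, crosslinked, proximity-ligated, amplified by PCR and sequenced on an Illumina NextSeq500.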

[2] = biological target: ETV5 (Homo sapiens, UniProt P41161 1-510); conditions: protein: recombinant; tags: N-terminal GST; dsDNA, one strand shown
Sequence of ETV5 (P41161 whole entry): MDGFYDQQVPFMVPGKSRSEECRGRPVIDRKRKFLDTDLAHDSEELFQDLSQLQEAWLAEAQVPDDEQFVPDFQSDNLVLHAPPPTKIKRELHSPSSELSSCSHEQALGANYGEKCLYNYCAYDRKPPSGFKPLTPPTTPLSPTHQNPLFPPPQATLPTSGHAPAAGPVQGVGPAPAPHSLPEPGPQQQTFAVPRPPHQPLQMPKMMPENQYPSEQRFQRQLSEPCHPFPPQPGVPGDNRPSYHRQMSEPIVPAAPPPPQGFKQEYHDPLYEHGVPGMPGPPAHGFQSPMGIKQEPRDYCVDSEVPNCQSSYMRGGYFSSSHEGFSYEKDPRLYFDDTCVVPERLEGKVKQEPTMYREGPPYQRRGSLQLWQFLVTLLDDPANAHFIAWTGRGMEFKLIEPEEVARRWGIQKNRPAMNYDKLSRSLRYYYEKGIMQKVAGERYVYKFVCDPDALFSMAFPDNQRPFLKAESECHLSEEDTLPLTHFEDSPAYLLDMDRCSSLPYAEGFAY
In short: as §1

[3] = biological target: HSF1 (Homo sapiens, UniProt Q00613 1-529); conditions: protein: recombinant; tags: N-terminal GST; chain copies: 3; dsDNA, one strand shown
Sequence of HSF1 (Q00613 whole entry): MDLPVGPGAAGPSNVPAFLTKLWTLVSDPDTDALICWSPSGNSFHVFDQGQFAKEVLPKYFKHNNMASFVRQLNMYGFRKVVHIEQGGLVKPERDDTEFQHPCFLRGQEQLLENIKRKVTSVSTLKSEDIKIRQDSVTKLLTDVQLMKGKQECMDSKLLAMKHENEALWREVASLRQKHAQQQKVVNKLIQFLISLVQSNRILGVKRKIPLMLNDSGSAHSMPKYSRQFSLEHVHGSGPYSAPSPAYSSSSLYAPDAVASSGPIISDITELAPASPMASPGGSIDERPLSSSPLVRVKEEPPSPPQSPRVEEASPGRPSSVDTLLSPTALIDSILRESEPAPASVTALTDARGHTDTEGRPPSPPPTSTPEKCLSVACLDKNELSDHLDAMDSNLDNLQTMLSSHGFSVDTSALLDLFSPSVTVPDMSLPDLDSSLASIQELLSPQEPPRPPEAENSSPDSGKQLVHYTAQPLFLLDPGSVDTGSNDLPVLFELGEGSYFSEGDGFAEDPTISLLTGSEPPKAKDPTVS
In short: as §1

[4] = biological target: T2, SPIC (Homo sapiens, UniProt Q8N5J4 1-248); conditions: protein: recombinant; tags: N-terminal GST; dsDNA, one strand shown
T2 sequence: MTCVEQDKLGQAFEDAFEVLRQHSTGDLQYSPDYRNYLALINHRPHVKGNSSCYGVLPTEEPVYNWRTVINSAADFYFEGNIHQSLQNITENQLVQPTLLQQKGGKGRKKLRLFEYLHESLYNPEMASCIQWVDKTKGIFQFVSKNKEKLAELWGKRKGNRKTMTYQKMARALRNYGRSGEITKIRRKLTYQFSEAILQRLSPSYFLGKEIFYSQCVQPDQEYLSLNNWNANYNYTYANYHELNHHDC
In short: as §1

[5] = biological target: ELF4 (Homo sapiens, UniProt Q99607 1-663); conditions: protein: recombinant; tags: N-terminal GST; dsDNA, one strand shown
Sequence of ELF4 (Q99607 whole entry): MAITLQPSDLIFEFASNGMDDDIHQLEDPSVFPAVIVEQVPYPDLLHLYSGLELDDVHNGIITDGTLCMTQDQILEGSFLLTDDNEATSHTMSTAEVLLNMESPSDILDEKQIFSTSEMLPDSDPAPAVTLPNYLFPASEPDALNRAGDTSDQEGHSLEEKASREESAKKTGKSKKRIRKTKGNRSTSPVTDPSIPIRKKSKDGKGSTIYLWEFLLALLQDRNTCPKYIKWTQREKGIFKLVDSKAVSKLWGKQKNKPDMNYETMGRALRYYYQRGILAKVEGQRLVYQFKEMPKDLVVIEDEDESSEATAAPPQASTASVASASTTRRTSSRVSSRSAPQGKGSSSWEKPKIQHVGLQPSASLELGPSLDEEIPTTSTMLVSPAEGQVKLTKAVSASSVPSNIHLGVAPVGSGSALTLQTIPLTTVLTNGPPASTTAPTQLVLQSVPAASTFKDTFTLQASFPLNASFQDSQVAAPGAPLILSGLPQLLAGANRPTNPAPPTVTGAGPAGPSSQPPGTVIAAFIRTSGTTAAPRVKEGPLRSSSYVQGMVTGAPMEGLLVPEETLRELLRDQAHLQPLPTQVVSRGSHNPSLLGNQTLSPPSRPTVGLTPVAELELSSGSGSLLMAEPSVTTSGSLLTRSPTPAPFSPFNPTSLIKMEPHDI
In short: as §1

[6] = biological target: T3, ELK4 (Homo sapiens, UniProt P28324-2 1-405); conditions: protein: recombinant; tags: N-terminal GST; dsDNA, one strand shown
T3 sequence: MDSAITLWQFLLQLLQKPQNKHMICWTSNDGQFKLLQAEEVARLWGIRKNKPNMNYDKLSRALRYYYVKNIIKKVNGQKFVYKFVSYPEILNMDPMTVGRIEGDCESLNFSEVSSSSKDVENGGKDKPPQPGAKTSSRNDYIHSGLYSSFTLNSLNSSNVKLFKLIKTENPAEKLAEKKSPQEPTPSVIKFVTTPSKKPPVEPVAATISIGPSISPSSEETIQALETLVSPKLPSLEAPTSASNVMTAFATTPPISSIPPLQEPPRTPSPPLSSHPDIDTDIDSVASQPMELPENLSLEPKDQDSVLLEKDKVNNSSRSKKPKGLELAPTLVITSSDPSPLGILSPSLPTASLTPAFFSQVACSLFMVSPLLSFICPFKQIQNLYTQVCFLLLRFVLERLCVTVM
In short: as §1

[7] = biological target: T4, ETV2 (Homo sapiens, UniProt O00321 1-342); conditions: protein: recombinant; tags: N-terminal GST; dsDNA, one strand shown
T4 sequence: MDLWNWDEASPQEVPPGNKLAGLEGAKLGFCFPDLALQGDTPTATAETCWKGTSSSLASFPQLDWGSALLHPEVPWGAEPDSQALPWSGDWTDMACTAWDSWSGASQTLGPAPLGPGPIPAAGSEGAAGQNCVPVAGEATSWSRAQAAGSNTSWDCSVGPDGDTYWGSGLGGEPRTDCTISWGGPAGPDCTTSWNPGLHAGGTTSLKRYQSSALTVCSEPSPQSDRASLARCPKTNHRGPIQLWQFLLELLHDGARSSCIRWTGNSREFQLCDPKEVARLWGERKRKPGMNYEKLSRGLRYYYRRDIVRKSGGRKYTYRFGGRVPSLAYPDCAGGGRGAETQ
In short: as §1

[8] = biological target: T5, ELF3 (Homo sapiens, UniProt P78545 1-371); conditions: protein: recombinant; tags: N-terminal GST; dsDNA, one strand shown
T5 sequence: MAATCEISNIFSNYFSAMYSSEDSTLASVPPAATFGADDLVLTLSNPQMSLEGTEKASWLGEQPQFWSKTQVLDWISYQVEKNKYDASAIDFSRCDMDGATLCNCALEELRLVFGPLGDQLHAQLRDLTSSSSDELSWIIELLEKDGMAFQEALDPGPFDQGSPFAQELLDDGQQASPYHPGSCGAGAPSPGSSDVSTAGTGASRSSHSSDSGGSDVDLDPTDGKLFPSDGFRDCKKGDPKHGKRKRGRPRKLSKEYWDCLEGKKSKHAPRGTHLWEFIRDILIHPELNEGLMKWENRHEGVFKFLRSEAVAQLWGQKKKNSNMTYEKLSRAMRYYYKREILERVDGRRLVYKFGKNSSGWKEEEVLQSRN
In short: as §1

[9] = biological target: CRX (Homo sapiens, UniProt O43186 1-299); conditions: protein: recombinant; tags: N-terminal GST; dsDNA, one strand shown
Sequence of CRX (O43186 whole entry): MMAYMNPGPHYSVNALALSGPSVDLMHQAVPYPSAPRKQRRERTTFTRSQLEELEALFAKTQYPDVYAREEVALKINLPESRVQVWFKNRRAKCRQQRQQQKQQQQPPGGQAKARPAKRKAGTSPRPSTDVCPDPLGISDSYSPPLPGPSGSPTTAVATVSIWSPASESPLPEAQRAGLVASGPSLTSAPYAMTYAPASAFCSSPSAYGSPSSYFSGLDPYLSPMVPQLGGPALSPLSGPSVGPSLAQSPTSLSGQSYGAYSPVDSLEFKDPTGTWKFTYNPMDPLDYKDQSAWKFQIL
In short: as §1

[10] = biological target: ETV1 (Homo sapiens, UniProt P50549 1-477); conditions: protein: recombinant; tags: N-terminal GST; dsDNA, one strand shown
Sequence of ETV1 (P50549 whole entry): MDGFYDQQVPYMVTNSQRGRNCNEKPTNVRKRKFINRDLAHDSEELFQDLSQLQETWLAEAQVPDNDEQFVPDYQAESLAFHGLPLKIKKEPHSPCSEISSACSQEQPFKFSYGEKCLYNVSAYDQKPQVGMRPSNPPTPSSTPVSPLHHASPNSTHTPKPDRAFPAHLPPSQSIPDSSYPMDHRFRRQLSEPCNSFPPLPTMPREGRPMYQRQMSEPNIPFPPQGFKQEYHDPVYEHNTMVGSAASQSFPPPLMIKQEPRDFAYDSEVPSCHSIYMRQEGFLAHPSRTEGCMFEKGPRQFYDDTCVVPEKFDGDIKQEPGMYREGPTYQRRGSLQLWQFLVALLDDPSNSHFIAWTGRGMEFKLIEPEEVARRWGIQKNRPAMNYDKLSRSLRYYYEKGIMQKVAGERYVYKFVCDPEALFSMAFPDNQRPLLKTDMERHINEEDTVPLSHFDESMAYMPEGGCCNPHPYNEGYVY
In short: as §1

With TAAAAC the binding signal [1] was 1.22 fold enrichment (6-mer frequency, TF over GST control), the binding signal [2] was 1.18 fold enrichment (6-mer frequency, TF over GST control) and the binding signal [3] was 1.32 fold enrichment (6-mer frequency, TF over GST control). The binding signal [4] was 1.29 fold enrichment (6-mer frequency, TF over GST control), the binding signal [5] was 1.16 fold enrichment (6-mer frequency, TF over GST control) and the binding signal [6] was 1.15 fold enrichment (6-mer frequency, TF over GST control). For the same sequence, the binding signal [7] was 1.17 fold enrichment (6-mer frequency, TF over GST control), the binding signal [8] was 1.14 fold enrichment (6-mer frequency, TF over GST control) and the binding signal [9] was 1.66 fold enrichment (6-mer frequency, TF over GST control). For the same sequence, the binding signal [10] was 1.18 fold enrichment (6-mer frequency, TF over GST control).

— paper PMC7862700, “An all-to-all approach to the identification of sequence-specific readers for epigenetic DNA modifications on cytosine”
